Test [1] can be described thus: hESC survival regulators, cell-based (AID 493140).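 Note: cells exposed to compounds for four days before counting.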 The note with it: human embryonic stem cell survival screen; stronger effect = higher value.
The nature of test [2]: liver-stage malaria parasite growth inhibition, primary screen, cell-based, HepG2, luciferase luminescence, HepG2 viability (AID 624349; in the data active = parasite load remaining mostly below about 12%, no sharp cut-off; inactive = mostly above about 10%;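 note: 100% = mean of DMSO negative control wells on the same plate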). The note with it: P. berghei liver stage in HepG2, luciferase luminescence, concentration not given here; parasite load remaining: stronger effect = lower value; viability: measured here: HepG2 viability without parasites.
For test [3], the system named is Aerobactin synthetase IucA (Klebsiella pneumoniae). The test can be described thus: IucA aerobactin synthetase inhibitors, biochemical, Tocris library, absorbance (AID 1345561).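 Note: 100% = enzyme without compound and 0% = no enzyme.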 The settings on record: purified IucA enzyme assay, absorbance (OD) read-out; stronger effect = lower value;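 tested at 8 µM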.
A short description of test [4]: sensitizers of A549 cells to miR-34 induction, primary screen, imaging, A549 dox-inducible miR-34, nuclei and caspase counts (AID 1347080;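 active = compounds whose cell count with miR-34 switched on is under 0.7 times the count with it off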). The settings on record: A549 miR-34 inducible, Hoechst nuclei count, 48 h.
The nature of test [5]: survival rescue of mitochondrial mutant cells in low glucose, primary screen, MELAS cybrids, Rieske KO mouse fibroblasts, CellTiter-Glo (AID 1508586;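 active = mean z-score across replicates of 1.96 or higher in either the MELAS or the Rieske mutant cell line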;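 note: z relative to plate mean and SD of compound and empty wells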). (In general: In ATP-based viability assays light output follows the ATP content of the culture.)
Test [6] in a line: viability rescue of complex I mutant cybrids, primary screen, cell-based, galactose medium, ATP luminescence (AID 1645843;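 active = z-score of at least 1.8 in each of two replicates, scored against plate mean and spread of sample wells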;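 note: positive z means more ATP and so rescue of galactose-driven cybrid death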). The settings on record: complex I mutant cybrid cells, 72 h, stronger effect = higher value.
A short description of test [7]: circadian clock period modulators, cell-based, LOPAC library, luminescence reporter (AID 2774).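 Note: values are relative to mean of DMSO wells on each plate.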 The settings on record: circadian reporter cells, at 7 µM, actives lie on both sides.
The test system of test [8] is Hepatitis C virus NS3 helicase. The test can be described thus: HCV NS3 helicase inhibitors, primary screen, biochemical, fluorescence polarization, LOPAC1280 library (AID 687035; in the data active = inhibition above about 37%). The settings on record: Purified HCV NS3 helicase, Cy5-dT15 ssDNA binding fluorescence polarization; stronger effect = higher value; concentration not given here.
The nature of test [9]: Cy5 fluorescence quenching or enhancement artefacts, artefact control for HCV NS3 helicase inhibitor project, biochemical, LOPAC1280 (AID 687037). The note with it: Cy5-DNA-NS3h complex fluorescence interference counterscreen.
The nature of test [10]: phospholipid biosynthesis inhibitors in animal cells, primary screen, cell-based, LOPAC library, screen 4 (AID 1347384). The note with it: phospholipid biosynthesis inhibition screen, at 10 µM.
The target of test [11] is ATP-dependent translocase ABCB1 (Homo sapiens) (UniProt P08183). The experiment in a line: MDR1 (ABCB1) efflux transporter inhibition, cell-based (AID 377; in the data active = fluorescence slope change above about 50%). The settings on record: MDR1-expressing cells, fluorescent substrate accumulation slope; stronger effect = higher value; concentration not given here.
In test [12] the test system is Aerobactin synthetase IucA (Klebsiella pneumoniae, hypervirulent). The test can be described thus: IucA enzyme inhibition, biochemical, LOPAC library, absorbance readout (AID 1346212).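 Note: 100% = no compound wells and 0% = no enzyme wells.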 The settings on record: IucA enzyme assay, absorbance (OD) readout; stronger effect = lower value;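 tested at 8 µM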.
The nature of test [13]: polyglutamine-triggered caspase-3 activation inhibitors, cell-based (AID 1583). The settings on record: polyglutamine-induced caspase-3 activation, cell assay; stronger effect = higher value;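 tested at 10 µM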.
Test [14] in a line: suppressors of polyQ aggregation in yeast, 75Q-TubU reporter (AID 1593). The settings on record: Yeast 75Q polyglutamine aggregation reporter.
Test [15] can be described thus: rescue of polyQ-huntingtin neuronal dysfunction in worms, whole organism, C. elegans mechanosensory neurons, N-terminal huntingtin (AID 1599). The settings on record: touch response, stronger effect = higher value.
A short description of test [16]: inhibitors of mitochondrial cytochrome c release, biochemical, purified mitochondria (AID 1603).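 Note: mouse liver mitochondria challenged with calcium chloride; signal normalized to the plate average as 100%.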 The settings on record: stronger effect = lower value.
A short description of test [17]: inhibitors of polyQ protein aggregation (AID 1604). The note with it: polyglutamine-induced protein aggregation inhibition assay; stronger effect = higher value; tested at 2.5 µM.
Test [18] in a line: enhancers of glutamate uptake in motor neurons, MN-1 cell line (AID 1612).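 Note: tested at 1 µM final; 0% = mean of DMSO vehicle wells on each plate; positive means more glutamate uptake than control and negative means less.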 The note with it: MN-1 motor neuron cells, stronger effect = higher value.
Test [19] can be described thus: reducers of polyQ inclusions in PC12 cells, cell-based, NGF-treated PC12, GFPQ80 (AID 1614).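 Note: lower means fewer inclusions and 0 means no inclusions at all.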 The note with it: PC12 NGF-treated GFP-polyQ80 inclusion reduction.
Test [20] in a line: suppressors of polyglutamine aggregation in yeast, 75Q-TubH (AID 1616). The settings on record: S. cerevisiae 75Q-TubH polyglutamine aggregation suppression; stronger effect = higher value.
The target of test [21] is Mitogen-activated protein kinase 7 (Homo sapiens) (UniProt Q13164). The test can be described thus: ERK5 transactivation activators in reporter cells, primary screen, cell-based, HTS (AID 1508626;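 active = luciferase signal above three times the same-plate solvent-only control wells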;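 note: luciferase driven by Gal4-ERK5 fusion binding five Gal4 sites before minimal TATA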). The settings on record: HeLa Gal4-ERK5 transactivation, 18 h, at 5 µM, stronger effect = higher value.
[22] abbreviates: measured here: relative caspase fold change +Dox/-Dox.
Where [23] appears, read: measured here: total cells with miR-34 induction, stronger effect = lower value.
Setting [24] is: measured here: total cells without miR-34 induction.
[25] abbreviates: MELAS cybrid survival, CellTiter-Glo 48 h, stronger effect = higher value.
The mark [26] stands for this setting: Rieske KO mouse fibroblast survival, CellTiter-Glo 72 h.

“And” between values parts separate entries of the source, which are not always exact repeats. Identical values can stand only once. Results filed as inconclusive are left out. For part of these data: Potency and affinity values are given separately. The source made the active and inactive calls. Unless noted, the rule behind the calls is not given here.

The values that follow come from PubChem BioAssay.

Sequence of ATP-dependent translocase ABCB1 (Homo sapiens) (P08183 whole entry, looked up): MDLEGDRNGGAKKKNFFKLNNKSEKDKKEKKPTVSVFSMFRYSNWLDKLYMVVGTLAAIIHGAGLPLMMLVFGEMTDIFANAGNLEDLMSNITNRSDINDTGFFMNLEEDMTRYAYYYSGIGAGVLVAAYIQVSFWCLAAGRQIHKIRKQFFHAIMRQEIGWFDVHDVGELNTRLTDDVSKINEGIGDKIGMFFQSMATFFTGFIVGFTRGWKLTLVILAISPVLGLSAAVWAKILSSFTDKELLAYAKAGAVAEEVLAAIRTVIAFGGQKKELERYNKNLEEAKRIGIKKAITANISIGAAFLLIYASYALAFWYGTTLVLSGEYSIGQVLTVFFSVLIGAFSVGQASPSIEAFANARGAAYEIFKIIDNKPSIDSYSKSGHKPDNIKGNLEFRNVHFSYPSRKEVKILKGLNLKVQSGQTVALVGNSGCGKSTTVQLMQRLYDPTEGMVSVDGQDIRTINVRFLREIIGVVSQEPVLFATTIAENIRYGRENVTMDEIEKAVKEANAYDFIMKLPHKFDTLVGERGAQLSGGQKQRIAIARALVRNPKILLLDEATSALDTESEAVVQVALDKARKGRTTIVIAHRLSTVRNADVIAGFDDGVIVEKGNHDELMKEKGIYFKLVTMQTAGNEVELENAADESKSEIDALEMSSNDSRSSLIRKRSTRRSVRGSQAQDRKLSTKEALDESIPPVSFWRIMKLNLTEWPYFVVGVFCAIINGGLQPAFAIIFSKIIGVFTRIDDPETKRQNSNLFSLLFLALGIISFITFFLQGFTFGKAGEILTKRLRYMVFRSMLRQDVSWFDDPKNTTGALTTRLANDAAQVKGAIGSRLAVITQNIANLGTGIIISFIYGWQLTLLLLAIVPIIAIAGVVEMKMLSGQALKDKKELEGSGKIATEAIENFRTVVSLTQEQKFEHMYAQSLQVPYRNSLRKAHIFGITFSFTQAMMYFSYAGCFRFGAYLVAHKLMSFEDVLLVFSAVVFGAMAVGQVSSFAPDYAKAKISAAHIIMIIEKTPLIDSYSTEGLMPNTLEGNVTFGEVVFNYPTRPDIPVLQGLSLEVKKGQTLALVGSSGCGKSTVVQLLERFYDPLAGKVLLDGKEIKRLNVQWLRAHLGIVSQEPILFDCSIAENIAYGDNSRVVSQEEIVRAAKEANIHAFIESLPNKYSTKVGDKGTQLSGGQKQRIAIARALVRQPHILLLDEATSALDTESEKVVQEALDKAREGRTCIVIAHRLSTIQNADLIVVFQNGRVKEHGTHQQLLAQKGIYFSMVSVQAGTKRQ
Sequence of Mitogen-activated protein kinase 7 (Homo sapiens) (Q13164 whole entry, looked up, the tested form may be a part): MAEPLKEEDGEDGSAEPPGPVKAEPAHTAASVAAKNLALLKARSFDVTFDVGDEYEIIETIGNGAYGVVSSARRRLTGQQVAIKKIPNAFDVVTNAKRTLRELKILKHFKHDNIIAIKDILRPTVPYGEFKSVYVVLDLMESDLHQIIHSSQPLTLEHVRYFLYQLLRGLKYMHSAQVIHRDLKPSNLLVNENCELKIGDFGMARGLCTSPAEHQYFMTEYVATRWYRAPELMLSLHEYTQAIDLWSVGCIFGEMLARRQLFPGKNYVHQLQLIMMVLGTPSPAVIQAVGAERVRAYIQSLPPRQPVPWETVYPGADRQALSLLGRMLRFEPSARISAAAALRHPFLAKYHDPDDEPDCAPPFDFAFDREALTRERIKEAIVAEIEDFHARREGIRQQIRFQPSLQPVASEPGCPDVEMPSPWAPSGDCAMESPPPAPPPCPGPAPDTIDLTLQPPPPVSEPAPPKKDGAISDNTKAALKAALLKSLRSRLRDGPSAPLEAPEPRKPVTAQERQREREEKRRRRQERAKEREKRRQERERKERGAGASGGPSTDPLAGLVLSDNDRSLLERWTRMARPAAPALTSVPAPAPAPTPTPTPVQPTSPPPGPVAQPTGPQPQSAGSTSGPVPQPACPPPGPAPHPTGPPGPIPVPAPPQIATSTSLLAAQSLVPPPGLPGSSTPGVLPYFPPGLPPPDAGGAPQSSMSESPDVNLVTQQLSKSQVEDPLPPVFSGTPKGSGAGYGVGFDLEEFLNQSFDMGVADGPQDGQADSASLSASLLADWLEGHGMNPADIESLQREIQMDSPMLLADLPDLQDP

Regarding `C[C@@]12N[C@@H](Cc3ccccc31)c1ccccc12`, the survival in [1] was 4.17 (inactive). The parasite load remaining in test [2] was 76.1% (inactive). The viability in [2] came out at 94%. Besides, the remaining activity in [3] is 98.4% (inactive). Besides, the fold change in [4] (stronger effect = lower value) is 0.9 (inactive) and 1.01 (inactive) and 0.896 (inactive); in [4] (setting [22]), 1.15 and 0.684 and 0.656. In addition, the cell count is 9800 and 8290 and 9030 in test [4] (setting [23]); 10900 and 8240 and 10100 in test [4] (setting [24]). In addition, the z-score is -0.404 (inactive) and 0.719 (inactive) in [5] (setting [25]); -0.00785 and -0.0901 in [5] (setting [26]); 0.79 (inactive) in test [6].
In the case of `CCCN(CCC)C1CCc2ccc(O)cc2C1` (configuration not stated), in test [7], the period change is 0.255 h (inactive). Moreover, the inhibition in test [8] was -4% (inactive). Also, the fluorescence ratio (interference) in test [9] was 1 (inactive). In addition, the remaining activity in [3] was 121% (inactive). In addition, the fold change in test [4] (stronger effect = lower value) is 0.974 (inactive) and 1.05 (inactive); in test [4] (setting [22]), 0.963 and 0.686. The cell count in test [4] (setting [23]) was 10200 and 7960; in test [4] (setting [24]), 10500 and 7600. Further, in test [10], the compound was classed as inactive. For the same compound, the z-score in [6] is -0.285 (inactive) and -0.13 (inactive).
As to `CC(C)[C@@]1(NC(=O)[C@@H]2C[C@@H]3c4cccc5[nH]cc(c45)C[C@H]3N(C)C2)O[C@@]2(O)[C@@H]3CCCN3C(=O)[C@H](Cc3ccccc3)N2C1=O`, the fluorescence slope change in [11] was 195% (active). For the same compound, in test [7], the period change was 0.005 h (inactive). Moreover, the survival in [1] is 11.8 (inactive). The parasite load remaining in [2] was 54.5% (inactive) and 64.8% (inactive) and 17.1% (inactive). For the same compound, in test [2], the viability is 93% and 73.6% and 61.5%. For the same compound, the results for the remaining activity in test [3] and in test [12] were 88.2% (inactive) and 120% (inactive), respectively. Further, the fold change in test [4] (stronger effect = lower value) was 0.784 (inactive) and 0.954 (inactive) and 0.887 (inactive); in [4] (setting [22]) it was 1.05 and 0.961 and 0.856. For the same compound, the cell count in test [4] (setting [23]) is 6690 and 7710 and 8510; in [4] (setting [24]), 8530 and 8070 and 9590. Besides, the z-score in [5] (setting [25]) was -0.553 (inactive); in test [5] (setting [26]), 0.653; in test [6] it was -0.045 (inactive) and 0.13 (inactive).
As for `CN1CCc2cc3c(cc2[C@H]1[C@@H]1OC(=O)c2c1ccc1c2OCO1)OCO3`, the fluorescence slope change in test [11] is 0.5% (inactive). Also, in test [13], the inhibition was -6.49%. In addition, the score in test [14] amounted to 1.32. In test [15], this compound yielded a rescue above control of 3.46. The cytochrome c release ratio in test [16] came to 0.82. Moreover, the inhibition of aggregation in test [17] turned out to be 59.1%. The glutamate uptake change in [18] was found to be 4.35%. The compound also displayed an inclusion score in [19] of 1.5. The compound further displayed an aggregation suppression score in [20] of 0.931. In addition, in [7], the period change was 0.03 h (inactive). Moreover, the survival in test [1] is 5.92 (inactive). The parasite load remaining in [2] was 65% (inactive) and 87.6% (inactive). Further, the viability in [2] was 109% and 77.4%. Besides, in test [3], the remaining activity is 114% (inactive). The fold change was 0.865 (inactive) and 0.821 (inactive) and 0.983 (inactive) in test [4] (stronger effect = lower value); 1.2 and 0.761 and 1.26 in test [4] (setting [22]). Besides, the cell count was 9130 and 8360 and 9120 in test [4] (setting [23]); 10600 and 10200 and 9280 in [4] (setting [24]). Further, the values for the z-score in test [5] (setting [25]), in test [5] (setting [26]) and in test [6] were -0.206 (inactive), -0.158 and 0.335 (inactive), respectively. Besides, in test [21], the luciferase signal was 44 AU (inactive).

What is called viability is a read-out of living cells in per cent, often relative to untreated cells. As a reminder, the remaining activity is the signal under treatment as a percentage of the control signal. The term inhibition denotes the drop in the measured response relative to a control, in per cent.
